In PubChem BioAssay AID651548 (Broad Institute, 2012):
In all, about 57,000 compounds went through this assay and about 200 (0.35%) were called active.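 How the source made its calls: active means mean inhibition of replicates at least 50% and every single replicate also reaching 50%; inconclusive means mean inhibition at least 50% but some replicate falls below 50%; inactive means mean inhibition under 50%.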 The sample as a whole holds a higher share of actives than the screen did.

Target: Histone-lysine N-methyltransferase EZH2 (Homo sapiens) (UniProt Q15910)
Sequence (Q15910 whole entry, looked up): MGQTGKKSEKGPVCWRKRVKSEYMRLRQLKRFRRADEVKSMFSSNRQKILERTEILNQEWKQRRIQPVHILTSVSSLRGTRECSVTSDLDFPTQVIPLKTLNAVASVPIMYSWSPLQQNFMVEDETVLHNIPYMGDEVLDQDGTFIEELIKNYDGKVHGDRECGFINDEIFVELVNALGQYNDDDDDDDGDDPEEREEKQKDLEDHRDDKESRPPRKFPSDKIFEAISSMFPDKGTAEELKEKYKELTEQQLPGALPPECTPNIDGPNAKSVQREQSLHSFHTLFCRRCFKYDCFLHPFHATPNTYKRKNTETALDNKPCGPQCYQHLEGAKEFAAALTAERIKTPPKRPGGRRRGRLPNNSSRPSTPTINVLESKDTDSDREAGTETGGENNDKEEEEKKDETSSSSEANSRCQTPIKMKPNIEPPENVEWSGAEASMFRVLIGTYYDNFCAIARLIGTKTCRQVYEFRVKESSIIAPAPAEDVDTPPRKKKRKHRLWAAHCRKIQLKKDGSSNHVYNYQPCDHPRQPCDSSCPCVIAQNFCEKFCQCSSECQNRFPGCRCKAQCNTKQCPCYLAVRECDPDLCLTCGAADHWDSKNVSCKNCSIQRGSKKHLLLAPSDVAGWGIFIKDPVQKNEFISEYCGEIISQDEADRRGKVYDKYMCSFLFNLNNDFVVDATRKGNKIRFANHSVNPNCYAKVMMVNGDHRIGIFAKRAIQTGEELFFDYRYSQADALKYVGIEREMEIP
Experiment: EZH2/PRC2 methyltransferase inhibitors, primary screen, biochemical, DELFIA time-resolved fluorescence, single point (AID 651548);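 further: dimethyl H3K27 on biotinylated H3 21-44 peptide detected by antibody; plate controls were median neutral control wells for no effect and median positive control wells for full effect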
Settings: PRC2 H3K27 methylation, DELFIA TRF, 1 h; at 12.5 µM; hits give high values

Row | Structure (SMILES) | inhibition
1 | C/C=C/c1ccc2c(c1)O[C@@H](CN(C)C(=O)NC1CCCC1)[C@@H](C)CN([C@H](C)CO)S2(=O)=O | 10.7% (inactive)
2 | O=C(C[C@H]1C=C[C@H](NC(=O)Nc2ccc(C(F)(F)F)cc2)[C@@H](CO)O1)NCCN1CCCC1 | 11.8% (inactive)
3 | O=C(Nc1ccccc1F)N[C@H]1C=C[C@H](CC(=O)N2CCCCC2)O[C@H]1CO | 11.6% (inactive)
4 | COc1cccc(-c2cnc3c(c2)C(=O)N([C@H](C)CO)C[C@@H](C)[C@H](CN(C)Cc2ccc(F)cc2)O3)c1 | 10% (inactive)
5 | CCNC(=O)C[C@@H]1CC[C@@H](NC(=O)NC2CCCCC2)[C@H](CO)O1 | -1.26% (inactive)
6 | C[C@@H]1CCCCO[C@@H](CN(C)Cc2ccncc2)[C@H](C)CN([C@H](C)CO)C(=O)c2cc(NC(=O)CCC(F)(F)F)ccc2O1 | 0.938% (inactive)
7 | C[C@@H]1CN([C@@H](C)CO)C(=O)c2cc(C3=CCCC3)cnc2O[C@H]1CN(C)C(=O)c1ccccn1 | -1.13% (inactive)
8 | O=C(C[C@@H]1C[C@@H]2c3cc(NC(=O)c4ccc5c(c4)OCO5)ccc3O[C@@H]2[C@H](CO)O1)NCC1CC1 | 6.48% (inactive)
9 | CNC[C@H]1OCCCC[C@H](C)Oc2ccc(NS(C)(=O)=O)cc2C(=O)N([C@@H](C)CO)C[C@H]1C | 5.37% (inactive)
10 | COCC(=O)N(C)C[C@@H]1Oc2cc(C#CCC(C)C)ccc2S(=O)(=O)N([C@@H](C)CO)C[C@@H]1C | 7.89% (inactive)
11 | CN(C)C(=O)C[C@H]1C[C@H]2c3cc(NC(=O)Nc4ccc(C(F)(F)F)cc4)ccc3O[C@H]2[C@@H](CO)O1 | -22.5% (inactive)
12 | C[C@@H]1CN([C@@H](C)CO)C(=O)c2c(c3ccccc3n2C)-c2ccccc2CO[C@H]1CN(C)C(=O)N[C@H](C)c1ccccc1 | -0.352% (inactive)
13 | CCCNC(=O)N1C[C@@H](C)[C@@H](OC)CN(C)C(=O)c2ccc(NC(=O)CCC)cc2OC[C@H]1C | -3.61% (inactive)
14 | CO[C@H]1CN(C)C(=O)c2ccc(NS(=O)(=O)c3cn(C)cn3)cc2OC[C@@H](C)N(C)C[C@@H]1C | -2.12% (inactive)
15 | CC1=COC(O[C@@H]2O[C@H](CO)[C@@H](O)[C@H](O)[C@H]2O)C2C1CC(O)C2CO (stereo partly specified) | 58.6% (active)
16 | C/C=C1/[C@H](O[C@@H]2O[C@H](CO)[C@@H](O)[C@H](O)[C@H]2O)OC=C2C(=O)O[C@@H]3C[C@@H](C(C)CO)[C@H](COC(=O)C[C@H]21)[C@H]3C (stereo partly specified) | -12.8% (inactive)
